PubChem BioAssay AID1159580 (chemical genetic matrix, 2015)
Among all 5,500 compounds or so, about 2,000 (36%) were called active. Not shown: some 18% with an inconclusive outcome. No stated cut-off is given here; in the data, active means normalized growth mostly below about 0.91 (no sharp cut-off); inconclusive means no clear call, values can overlap the other calls; inactive means mostly above about 0.92. The list shows a part of the results.

Experiment: chemical genetic growth profiling, strain panel (AID 1159580);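 further: tested at 20 µM; growth read once vehicle control cultures reached saturation at 30 °C; 1 = growth at the plate median or of vehicle wells; lower values mean less growth of the strain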
Conditions: S. cerevisiae deletion strains, growth OD
[1] = locus YAL013W, strain DEP1, active compounds read low
[2] = locus YDR150W, strain NUM1, active compounds read low
[3] = locus YGR229C, strain SMI1, active compounds read low
[4] = locus YJR075W, strain HOC1, active compounds read low
[5] = locus YMR263W, strain SAP30, active compounds read low
[6] = locus YMR307W, strain GAS1, active compounds read low
[7] = locus YNL322C, strain KRE1, active compounds read low
[8] = locus YPL241C, strain CIN2, active compounds read low

Measured: normalized growth

CC1(C)CCC=[N+]1[O-]
inactive: [1] 1 | locus YAL040C, strain CLN3, active compounds read low 1.04 | locus YCL061C, strain MRC1 (second series), active compounds read low 1.01 | [2] 1 | locus YDR363W, strain ESC2, active compounds read low 1.02 | locus YER002W, strain NOP16, active compounds read low 0.98 | [3] 1.05 | [4] 1.03 | [5] 1 | [6] 1.01 | locus YNL175C, strain NOP13, active compounds read low 0.993 | locus YNL197C, strain WHI3, active compounds read low 1.01 | locus YNL224C, strain SQS1, active compounds read low 1 | [7] 1.01 | locus YOR083W, strain WHI5 (second series), active compounds read low 1.03 | [8] 1

CCOC(=O)CSc1nc2cc(C(F)(F)F)cnc2n1C
inactive: [1] 0.984 | locus YBR229C, strain ROT2, active compounds read low 0.98 | locus YDL101C, strain DUN1, active compounds read low 1.01 | locus YDL134C, strain PPH21, active compounds read low 0.975 | [2] 0.99 | locus YEL061C, strain CIN8, active compounds read low 0.993 | locus YGR078C, strain PAC10, active compounds read low 0.983 | [3] 1.01 | locus YHR030C, strain SLT2, active compounds read low 0.909 | locus YHR087W, strain rtc3, active compounds read low 0.96 | locus YJR043C, strain POL32, active compounds read low 0.988 | [4] 0.997 | locus YKL190W, strain CNB1, active compounds read low 1.01 | locus YLR039C, strain RIC1, active compounds read low 1.05 | locus YLR058C, strain SHM2 (second series), active compounds read low 0.985 | locus YLR085C, strain ARP6, active compounds read low 1.04 | locus YLR262C, strain YPT6, active compounds read low 1.03 | locus YML094W, strain GIM5, active compounds read low 0.952 | locus YMR219W, strain ESC1, active compounds read low 0.989 | [5] 0.99 | [6] 1.19 | locus YNL153C, strain GIM3, active compounds read low 1 | locus YNL298W, strain CLA4 (second series), active compounds read low 0.961 | [7] 0.982 | locus YNR030W, strain Alg12, active compounds read low 0.988 | locus YOL006C, strain TOP1, active compounds read low 0.942 | locus YPL055C, strain LGE1, active compounds read low 0.981 | [8] 1.07 | locus YPR135W, strain CTF4, active compounds read low 0.912
